Compound activity deposited in PubChem by several laboratories.
Sampled rows, rich in hits. Any-hit rate of the full collection: about 1.6%.
PrPC surface inh: reduces human prion protein on the cell surface; cell surface PrPC, TR-FRET read-out; inhibition, % at 13.8 µM; 0.43% of 370,000 active; AID 720596; in the data active means inhibition above about 24%; further: 0% = median of the test wells and 100% = reference compound wells
PfHsp40 rescue: compounds rescuing yeast from Plasmodium falciparum HSP40 toxicity; growth rescue, % at 12.5 µM; S. cerevisiae expressing PfHsp40, growth rescue, ATP luminescence; AID 504582; 0.68% of 340,000 active; in the data active means growth rescue above about 28%, passing the limit was not always enough;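 further: yeast W303a lacking pdr1 and pdr3 grown in galactose medium; growth measured after three days at 30 °C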
BH1578 lux ind: inducers of Vibrio cholerae quorum light production without autoinducers; 0.16% of 350,000 active; V. cholerae BH1578 lux reporter, luminescence, 6 h; activation, % at 18.7 µM; in the data active means activation mostly above about 9.7%, no sharp cut-off
PrP UTR inh: inhibition of PrP 5' UTR reporter expression; cell-based PrP 5' UTR mRNA reporter, plate reader; inhibition, % (no concentration beside the values); 0.35% of 340,000 active; in the data active means inhibition above about 52%; further: 0 = median of the neutral control wells
SSB-PriA inh: blocks PriA binding to SSB C-terminal tail; AlphaScreen SSBct-PriA binding, biotinylated peptide; inhibition, % at 33 µM; AID 1272365; 0.6% of 430,000 active; in the data active means inhibition mostly above about 37%, no sharp cut-off; inactive means mostly below about 20%;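 further: plate controls were negative control peptide for no effect and reference peptide for full effect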
3CLpro inhibitor: SARS-CoV 3CLpro protease inhibition; AID 1706; 0.14% of 290,000 active; P0C6X7; recombinant SARS-CoV 3CLpro, quenched FRET peptide cleavage; inhibition, % at 6 µM; in the data active means inhibition above about 12%
* hit, by the source's call; i = inactive; x = no result shown; ! = repeats disagree.

SMILES	PrPC surface inh	PfHsp40 rescue	BH1578 lux ind	PrP UTR inh	SSB-PriA inh	3CLpro inhibitor
Cc1c2cc[n+](CCN3CCCCC3)cc2c(C)c2c1[nH]c1ccc(O)cc12	x	53*	i	-43	21	x
Cc1nn2c(-c3ccncc3)nnc2c2ccccc12	-7	57*	i	-18	-11	0
Cc1cc(NCc2ccccn2)n2nc(C)c(-c3ccccc3Cl)c2n1	x	x	x	x	11	x
COc1ccc(CCn2c(C3CCCCC3)nc3c(c(=O)c4ccccc4n3C)c2=O)cc1OC	8	104*	7	-14	-3	3
Cc1ccccc1N=c1scc(-c2ccc(F)cc2)n1CCO	x	x	x	x	71	x
CC1CCc2c(sc(Nc3nc4c(F)cccc4s3)c2C(N)=O)C1 (configuration not stated)	6	-1	0	-19	51*!	-1
O=C(Cc1ccsc1)N1CCC(Oc2cccnn2)C1 (configuration not stated)	x	x	x	x	0	x
CCCOc1cccc(-c2nn(-c3ccccc3)cc2/C=C(\C#N)C(=O)NCCCn2ccnc2)c1	-6	45*	-1	-27	10	7
CCCCCc1ccc(-c2ccc(/C=C/C(=O)O)cc2)nc1	0	0	0	46	-9	-6
O=[N+]([O-])c1ccc(Cl)cc1C=NNc1ccccn1	6	0	2	-6	9	x
COc1cccc(CNc2ccc3[nH]c(=O)[nH]c3c2)c1OCc1ccccc1	x	2	-2	-4	47*	-3
Cn1cnc(S(=O)(=O)N2CCC(S(=O)(=O)Cc3ccco3)CC2)c1	x	x	x	x	68*	x
O=C(Nc1ccc(-c2ccc3nnc(-c4ccccn4)n3n2)cc1)c1cccc(F)c1	x	x	x	x	40*	x
O=C(Nc1ccccc1)/C(=C\c1ccco1)NC(=O)c1cccc([N+](=O)[O-])c1	x	x	x	x	-3	x
O=C(c1ccccc1Cl)N1CCN(c2nc3c(F)cc(F)cc3s2)CC1	x	x	x	x	1	x
O=C(/C=C/c1cc(Br)ccc1F)Nc1cccnc1	-6	-1	0	-16	2	-2
O=S(=O)(c1ccccc1)c1nc(-c2ccc(Br)cc2)oc1N1CCCCCC1	x	x	x	x	28	x
COC(=O)C1=C(c2ccc(F)cc2OCc2ccccc2)C[C@@H]2CC[C@H]1N2C(=O)NCc1ccc(N(C)C)cc1	9	0	i	-5	46*	x
Cc1ccc(CN=c2c([N+](=O)[O-])nn(-c3ccc(Cl)cc3)n2O)cc1	-27	52*	i	x	15	3
O=C(Oc1c(CN2CCOCC2)cc(Cl)c2cccnc12)c1ccccc1F	-8	-2	-1	11	58*	-2
O=C1CCc2cc(S(=O)(=O)NCC3CCN(S(=O)(=O)C4CC4)CC3)cc3c2N1CC3	x	x	x	x	39*	x
COc1ccc(S(=O)(=O)Nc2ccccc2C(=O)Nc2ccc(OC)cc2[N+](=O)[O-])cc1	x	x	x	x	44*	x
C=CCn1c(SCC(=O)Nc2ccc(C(=O)OC)cc2)nc2nc(N3CCCCC3)sc2c1=O	x	x	x	x	-6	x
Fc1cccc(CCN2C(=S)NC[C@@H]2Cc2ccccc2)c1	-6	2	0	-13	0	0
O=C(Cn1cnc2c(cnn2C2CCS(=O)(=O)C2)c1=O)Nc1ccc(OC(F)(F)F)cc1 (configuration not stated)	x	x	x	x	-4	x
SMILES	PrPC surface inh	PfHsp40 rescue	BH1578 lux ind	PrP UTR inh	SSB-PriA inh	3CLpro inhibitor
COc1ccc(OC)c(S(=O)(=O)NCCc2ccc(N(C)C)cc2)c1	x	x	x	x	13	x
Cc1ccccc1C(=O)N/N=C\c1ccc(C(C)C)cc1	x	x	x	x	-8	x
Nc1c(C(=O)O)ccc2c1C(=O)c1ccccc1C2=O	-50	0	-1	-8	22	8
CCOC(=O)c1c(C)c(C(=O)N2CCc3ccccc3C2)c(C)n1CC	1	2	-1	-17	39*	2
Cc1cc(-c2nnc(SCC(=O)Nc3nccs3)o2)no1	-1	-2	i	-3	78*	-2
O=C(NCC1CCN(S(=O)(=O)c2cccnc2)CC1)c1ccc(Cl)s1	x	x	x	x	-9	x
c1cc2c(cc1Nc1nc(Nc3ccc4c(c3)OCO4)nc(N3CCOCC3)n1)OCO2	x	x	x	x	20	x
Cc1ccccc1-c1nsc(SCC(=O)NCc2ccccc2Cl)n1	x	x	x	x	-16	x
CCc1nc2ccccc2c(=O)n1NC(=O)c1c(O)c2ccccc2n(CC)c1=O	4	181*	-1	3	1	-9
COCCOc1ccc(C(=O)O)cc1	x	x	x	x	-26	x
CCn1c(SCC(=O)NCC(=O)Nc2ccc(F)cc2)nnc1-c1cccs1	-2	0	25*	-1	-7	0
Cc1ccc2nc(N3CCN(CCO)CC3)nc(-c3ccccc3)c2c1	-17	0	-1	-9	38*!	-2
COC(=O)CCN(C(=O)c1ccc(N2CCCCC2)c([N+](=O)[O-])c1)c1ccccn1	-23	-1	0	-9	17	2
Nc1nc(-c2cccs2)c(Br)s1	x	x	x	x	-3	x
Cn1nc(CCC(=O)Nc2ccc(Cl)cc2F)ccc1=O	x	x	x	x	-5	x
CCCCCCc1cc2cc(-c3csc(-c4ccccc4)n3)c(=O)oc2cc1OC(C)=O	x	x	x	x	-10	x
COc1cc(CNc2ccc3[nH]c(=O)[nH]c3c2)ccc1OCc1ccccc1	3	-1	i	-44	41*	0
Cc1ccc(NC(=O)NNC(=O)COc2ccc([N+](=O)[O-])cc2)cc1C	-11	0	i	2	40*	2
O=C(NN=Cc1ccc(Br)s1)Nc1ccccc1	x	x	x	x	0	x
Cc1cc(NS(=O)(=O)c2ccc(NC(=O)c3cc(Cl)sc3Cl)cc2)no1	x	x	x	x	8	x
CCCCOc1ccc(C(=O)NNC(=S)NC(=O)CC)cc1	x	61*	0	28	-1	4
CCc1ccc2c(c1)C1(NN=C(c3ccc(C)cc3)S1)C(=O)N2 (configuration not stated)	-1	5	-6	13	39	6
CC(NC(=S)NCc1ccc(F)cc1)C12CC3CC(CC(C3)C1)C2 (configuration not stated)	4	157*	0	-25	-25	1
CC(C)=NNc1ncnc2nc[nH]c12	-3	-1	i	-6	50*	x
Clc1cccc(Cc2c(-c3ccco3)nc3ccc(Cl)cn23)c1	6	x	x	x	x	x
CCCCn1c(NS(=O)(=O)c2ccccc2)c(S(=O)(=O)c2ccc(C)cc2)c2nc3ccccc3nc21	-9	-1	0	-14	58*	-2
CN(C)CCN(C(=O)c1cccc2ccccc12)c1nc2cc3c(cc2s1)OCO3	-7	-1	i	-10	47*	-1
